Results filed as inconclusive are left out. Active and inactive are the calls of the source. Calls come from the whole dose curve; as a rule, active = well fitted curve in the direction sought with a large enough effect; inconclusive = small, poorly fitted or top-dose-only effect, or another doubt; inactive = no such curve, though single readings can be large; an effect the other way counts as inactive or inconclusive.
Legend:
CRL-7250 = normal cell line; experiment: Cytotoxic Profiling of Annotated Libraries Using Quantitative High-Throughput Screening (AID 1296008); conditions: Five cell lines viability, CellTiter-Glo ATP luminescence, 48-72 h; max response: hits give low values; note: nearly all actives have a fitted effect of over 60% in size; for max response: % is set by controls: 0 for no effect and ±100 for the full control effect
In short: (§1)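 Compounds were pin-transferred onto cells and incubated 48 or 72 hr at 37 degree Celsius, 95% humidity. CellTiter-Glo was added, plates sat 10 min at room temperature, then ATP-coupled luminescence was imaged as the viability read-out.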

HEK293 = experiment: as above; conditions: Five cell lines viability, CellTiter-Glo ATP luminescence, 48-72 h; max response: hits give low values
In short: as §1

HaCat [1] = experiment: as above; conditions: Five cell lines viability, CellTiter-Glo ATP luminescence, 48-72 h; max response: hits give low values
In short: as §1

KB-3-1 = experiment: as above; conditions: Five cell lines viability, CellTiter-Glo ATP luminescence, 48-72 h; max response: hits give low values
In short: as §1

NIH3T3 [2] = experiment: as above; conditions: Five cell lines viability, CellTiter-Glo ATP luminescence, 48-72 h; max response: hits give low values
In short: as §1

HACAT [3] = experiment: qHTS assay to identify novel small-molecules to repurpose for Merkel cell carcinoma treatment (AID 1296009); conditions: MCC and control cell lines, CellTiter-Glo viability, 72 h; at 44.8 µM (top of the series) unless noted; note: nearly all actives have a fitted effect of over 60% in size
In short: (§2)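 Luminescence from CellTiter-Glo, read 10 min after addition at room temperature, reported viability following a 72 hr, 37 degree celsius treatment with NPC or MIPE compounds in titration; values normalized to plate controls.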

NIH3T3 [4] = experiment: as above; conditions: MCC and control cell lines, CellTiter-Glo viability, 72 h; at 44.8 µM (top of the series) unless noted
In short: as §2

C33A = experiment: Primary qHTS to identify gynecologic anti-cancer compounds using libraries of approved drugs and bioactive compounds (AID 1345084); conditions: Gynecologic cancer cell panel viability, ATPlite luminescence, 48 h; series mostly up to 57.5 µM; note: % is set by controls: 0 for no effect and ±100 for the full control effect; nearly all actives have a fitted effect of over 55% in size
In short: (§3)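 48 h compound exposure at 37 C, 5% CO2; five-point qHTS. ATPlite luminescence readout of cell ATP.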

CAOV3 = experiment: as above; conditions: Gynecologic cancer cell panel viability, ATPlite luminescence, 48 h; series mostly up to 57.5 µM
In short: as §3

CASKI = experiment: as above; conditions: Gynecologic cancer cell panel viability, ATPlite luminescence, 48 h; series mostly up to 57.5 µM
In short: as §3

Es-2 = experiment: as above; conditions: Gynecologic cancer cell panel viability, ATPlite luminescence, 48 h; series mostly up to 57.5 µM
In short: as §3

HeLa = experiment: as above; conditions: Gynecologic cancer cell panel viability, ATPlite luminescence, 48 h; series mostly up to 57.5 µM
In short: as §3

Hek293T = experiment: as above; conditions: Gynecologic cancer cell panel viability, ATPlite luminescence, 48 h, control line for the selectivity index; series mostly up to 57.5 µM
In short: as §3

JEG-3 = experiment: as above; conditions: Gynecologic cancer cell panel viability, ATPlite luminescence, 48 h; series mostly up to 57.5 µM
In short: as §3

C[C@@H]1O[C@@H](O[C@@H]2[C@@H](O)[C@H](O[C@H]3[C@H](O[C@H]4CC[C@@]5(C)C(CC[C@]6(C)C5CC=C5[C@@H]7CC(C)(C)CC[C@]7(C(=O)O[C@@H]7O[C@H](CO)[C@@H](O)[C@H](O)[C@H]7O)CC[C@]56C)C4(C)C)O[C@H](C(=O)O)[C@@H](O)[C@@H]3O)OC[C@H]2O)[C@H](O)[C@H](O)[C@H]1O (stereo not given in full)
inactive: max response (CRL-7250) 2.65% | max response (HEK293) -0.54% | outcome (HaCat [1]) | outcome (KB-3-1) | outcome (NIH3T3 [2]) | outcome (HACAT [3]) inactive [at 9.27 µM] | outcome (NIH3T3 [4]) inactive [at 9.27 µM] | activity change, negative = cytotoxicity (C33A) -13.9% [at 11.6 µM] | activity change, negative = cytotoxicity (CAOV3) -6.12% [at 11.6 µM] | activity change, negative = cytotoxicity (CASKI) -1.32% [at 11.6 µM] | activity change, negative = cytotoxicity (Es-2) -9.99% [at 11.6 µM] | activity change, negative = cytotoxicity (HeLa) -3.66% [at 11.6 µM] | activity change, negative = cytotoxicity (Hek293T) -0.983% [at 11.6 µM] | activity change, negative = cytotoxicity (JEG-3) -0.837% [at 11.6 µM]

CC(=O)OC[C@]12[C@@H](OC(=O)c3ccoc3)C[C@@H]3[C@@H](OC(C)=O)[C@]1(OC3(C)C)[C@@](C)(O)C[C@H](OC(=O)c1ccoc1)[C@@H]2OC(=O)c1ccoc1
inactive: max response (CRL-7250) -3.29% | max response (HEK293) -2.85% | outcome (HaCat [1]) | max response (KB-3-1) 2.58% | outcome (NIH3T3 [2]) | outcome (HACAT [3]) inactive [at 17.4 µM] | outcome (NIH3T3 [4]) inactive [at 17.4 µM] | Potency (C33A) | Potency (CAOV3) | outcome (CASKI) | Potency (Es-2) | Potency (HeLa) | Potency (Hek293T) | Potency (JEG-3)

C[C@@H]1O[C@@H](O[C@@H]2[C@@H](O)[C@H](O[C@@H]3[C@@H](O)[C@@H](O)[C@H](O[C@H]4[C@H](OC(=O)[C@]56CCC(C)(C)C[C@H]5C5=CCC7[C@@]8(C)C[C@H](O)[C@H](O[C@@H]9O[C@H](C(=O)O)[C@@H](O)[C@H](O)[C@H]9O)[C@@](C)(CO)C8[C@H](O)C[C@@]7(C)[C@]5(C)C[C@H]6O)O[C@@H](CO)[C@@H]4O)O[C@H]3C)OC[C@H]2O)[C@H](O)[C@H](O)[C@H]1O (stereo not given in full)
inactive: max response (CRL-7250) 0.0733% | max response (HEK293) 1.63% | outcome (HaCat [1]) | outcome (KB-3-1) | outcome (NIH3T3 [2]) | outcome (HACAT [3]) inactive [at 9.27 µM] | outcome (NIH3T3 [4]) inactive [at 9.27 µM] | activity change, negative = cytotoxicity (C33A) 7.96% [at 6.55 µM] | activity change, negative = cytotoxicity (CAOV3) -1.08% [at 6.55 µM] | activity change, negative = cytotoxicity (CASKI) 4.5% [at 6.55 µM] | activity change, negative = cytotoxicity (Es-2) 7.92% [at 6.55 µM] | activity change, negative = cytotoxicity (HeLa) 5.7% [at 6.55 µM] | activity change, negative = cytotoxicity (Hek293T) 11.5% [at 6.55 µM] | activity change, negative = cytotoxicity (JEG-3) 3.64% [at 6.55 µM]

NC1(c2ccc(NC(=O)c3ccnc(-c4cc(C(=O)O)ccn4)c3)cc2)CC1
inactive: outcome (CRL-7250) | max response (HEK293) -8.28% | outcome (HaCat [1]) | outcome (KB-3-1) | outcome (NIH3T3 [2]) | outcome (HACAT [3]) | outcome (NIH3T3 [4]) | Potency (C33A) | Potency (CAOV3) | outcome (CASKI) | Potency (Es-2) | Potency (HeLa) | Potency (Hek293T) | Potency (JEG-3)

CC(=O)NC1C(OC2CCC3(C)C(CCC4(C)C3CC=C3C5CC(C)(C)CCC5(C(=O)O)C(O)CC34C)C2(C)C)OC(CO)C(O)C1O (stereo not given)
inactive: max response (CRL-7250) -37.4% | max response (HEK293) -25.2% | outcome (HaCat [1]) | max response (KB-3-1) 0.467% | outcome (NIH3T3 [2]) | outcome (HACAT [3]) inactive [at 17.4 µM] | outcome (NIH3T3 [4]) inactive [at 17.4 µM] | Potency (C33A) | Potency (CAOV3) | outcome (CASKI) | Potency (Es-2) | Potency (HeLa) | Potency (Hek293T) | Potency (JEG-3)

O=C1C(Cl)=C(N2CCOCC2)C(=O)N1c1ccc(Cl)c(Cl)c1
inactive: outcome (CRL-7250) | max response (HEK293) -3.24% | outcome (HaCat [1]) | outcome (KB-3-1) | outcome (NIH3T3 [2]) | outcome (HACAT [3]) inactive [at 17.4 µM] | outcome (NIH3T3 [4]) inactive [at 17.4 µM] | Potency (C33A) | Potency (CAOV3) | outcome (CASKI) | Potency (Es-2) | Potency (HeLa) | Potency (Hek293T) | Potency (JEG-3)

CC(=O)c1ccc(O[C@@H]2OC[C@@H](O)[C@H](O)[C@H]2O[C@]2(CO)O[C@H](CO)[C@@H](O)[C@@H]2O)c(O)c1
inactive: outcome (CRL-7250) | max response (HEK293) 2.18% | outcome (HaCat [1]) | outcome (KB-3-1) | outcome (NIH3T3 [2]) | outcome (HACAT [3]) inactive [at 17.4 µM] | outcome (NIH3T3 [4]) inactive [at 17.4 µM] | Potency (C33A) | Potency (CAOV3) | outcome (CASKI) | Potency (Es-2) | Potency (HeLa) | Potency (Hek293T) | Potency (JEG-3)

O=C(NC1CCN(CC(F)(F)F)CC1)c1ccc(-c2cccc(F)c2)nc1
inactive: outcome (CRL-7250) | max response (HEK293) -11% | outcome (HaCat [1]) | max response (KB-3-1) -3.14% | outcome (NIH3T3 [2]) | outcome (HACAT [3]) | outcome (NIH3T3 [4]) | Potency (C33A) | Potency (CAOV3) | outcome (CASKI) | Potency (Es-2) | Potency (HeLa) | Potency (Hek293T) | Potency (JEG-3)

CC(C)c1cc2c(c(O)c1O)[C@@]13CCCC(C)(C)C1[C@@H](O)[C@@H]2OC3=O (stereo not given in full)
inactive: max response (CRL-7250) 4.77% | max response (HEK293) -8.48% | outcome (HaCat [1]) | max response (KB-3-1) 7.44% | outcome (NIH3T3 [2]) | outcome (HACAT [3]) | outcome (NIH3T3 [4]) | Potency (C33A) | Potency (CAOV3) | outcome (CASKI) | Potency (Es-2) | Potency (HeLa) | Potency (Hek293T) | Potency (JEG-3)

CC1CC2OCC3(O)CCC(O)C(C14CC(c1ccoc1)OC4=O)C23CO (stereo not given)
inactive: outcome (CRL-7250) | max response (HEK293) -3.58% | outcome (HaCat [1]) | max response (KB-3-1) 9.94% | outcome (NIH3T3 [2]) | outcome (HACAT [3]) | outcome (NIH3T3 [4]) | Potency (C33A) | Potency (CAOV3) | outcome (CASKI) | Potency (Es-2) | Potency (HeLa) | Potency (Hek293T) | Potency (JEG-3)

— PubChem BioAssay (NCATS)
